# Laboratory results published in article PMC12864922, “TDP-43 directly inhibits mRNA accumulation in neurites through modulation of mRNA stability”.
# The full ranking holds about 9,900 sequences; the median of “r (bound/input frequency ratio)” is about 0.7, and the highest 2% start at about 6.5. For the sample, the highest values were picked, then their nearest neighbours and some sequences at random.
# B1: ENSMUSG00000058297.19|Spock2|137:141;145:158;167:178;192:198;207:216;222:247 (ssRNA)
# RNA: GGGAGUUCUACAGUCCGACGAUCGCUUCGAUAUCCGCAUGCUACGACGGCCUCGGCAGGCCAGGGUGCCGACGGCCAGAAAGACAGGCCAGAAGAGACCUGGACAACAGCAGGCAACUUAGCAAAUGGAUCCGGAAGUCAGUGCGGAGGACCCUGGCUCCAGUGGGGGAGGACUGGGGACACACGCUACACACAUACACACAUAUGAGAACACACACAUACAUGUGAGAUGUGACACACACAUGUGAGAACACACAUACUGAGAACACACACACACACACACACACACACAUGUGAGUCACCCCUCUUGCGGUCGCACUAGUGUGGAAUUCUCGGGUGUCAAGG
# B2: ENSMUSG00000058297.18|Spock2|143:147;151:164;173:184;198:204;213:222;228:253 (ssRNA)
# RNA: GGGAGUUCUACAGUCCGACGAUCGCUUCGAUAUCCGCAUGCUAAGCCCUCGACGGCCUCGGCAGGCCAGGGUGCCGACGGCCAGAAAGACAGGCCAGAAGAGACCUGGACAACAGCAGGCAACUUAGCAAAUGGAUCCGGAAGUCAGUGCGGAGGACCCUGGCUCCAGUGGGGGAGGACUGGGGACACACGCUACACACAUACACACAUAUGAGAACACACACAUACAUGUGAGAUGUGACACACACAUGUGAGAACACACAUACUGAGAACACACACACACACACACACACACACAUGUGAGCUCUUGCGGUCGCACUAGUGUGGAAUUCUCGGGUGUCAAGG
# B3: ENSMUSG00000058297.19|Spock2 (ssRNA)
# RNA: GGGAGUUCUACAGUCCGACGAUCGCUUCGAUAUCCGCAUGCUACGACGGCCUCGGCAGGCCAGGGUGCCGACGGCCAGAAAGACAGGCCAGAAGAGACCUGGACAACAGCAGGCAACUUAGCAAAUGGAUCCGGAAGUCAGUGCGGAGGACCCUGGCUCCAGUGGGGGAGGACUGGGGAGUGUGGCUUGUGUGUAUGUGUGAUAUGAGAUGUGUGUGUAUGAUGUGAGAUGUGAGUGUGUGAUGUGAGAUGUGUGUAUGUGAGAUGUGUGUGUGUGUGUGUGUGUGUGUGAUGUGAGUCACCCCUCUUGCGGUCGCACUAGUGUGGAAUUCUCGGGUGUCAAGG
# B4: ENSMUSG00000058297.20|Spock2 (ssRNA)
# RNA: GGGAGUUCUACAGUCCGACGAUCGCUUCGAUAUCCGCAUGCUACCUCGGCAGGCCAGGGUGCCGACGGCCAGAAAGACAGGCCAGAAGAGACCUGGACAACAGCAGGCAACUUAGCAAAUGGAUCCGGAAGUCAGUGCGGAGGACCCUGGCUCCAGUGGGGGAGGACUGGGGAGUGUGGCUUGUGUGUAUGUGUGAUAUGAGAUGUGUGUGUAUGAUGUGAGAUGUGAGUGUGUGAUGUGAGAUGUGUGUAUGUGAGAUGUGUGUGUGUGUGUGUGUGUGUGUGAUGUGAGUCACCCAAAGGUCUCUUGCGGUCGCACUAGUGUGGAAUUCUCGGGUGUCAAGG
# B5: ENSMUSG00000058297.18|Spock2 (ssRNA)
# RNA: GGGAGUUCUACAGUCCGACGAUCGCUUCGAUAUCCGCAUGCUAAGCCCUCGACGGCCUCGGCAGGCCAGGGUGCCGACGGCCAGAAAGACAGGCCAGAAGAGACCUGGACAACAGCAGGCAACUUAGCAAAUGGAUCCGGAAGUCAGUGCGGAGGACCCUGGCUCCAGUGGGGGAGGACUGGGGAGUGUGGCUUGUGUGUAUGUGUGAUAUGAGAUGUGUGUGUAUGAUGUGAGAUGUGAGUGUGUGAUGUGAGAUGUGUGUAUGUGAGAUGUGUGUGUGUGUGUGUGUGUGUGUGAUGUGAGCUCUUGCGGUCGCACUAGUGUGGAAUUCUCGGGUGUCAAGG
# B6: ENSMUSG00000058297.21|Spock2|125:129;133:146;155:166;180:186;195:204;210:235 (ssRNA)
# RNA: GGGAGUUCUACAGUCCGACGAUCGCUUCGAUAUCCGCAUGCUACAGGCCAGGGUGCCGACGGCCAGAAAGACAGGCCAGAAGAGACCUGGACAACAGCAGGCAACUUAGCAAAUGGAUCCGGAAGUCAGUGCGGAGGACCCUGGCUCCAGUGGGGGAGGACUGGGGACACACGCUACACACAUACACACAUAUGAGAACACACACAUACAUGUGAGAUGUGACACACACAUGUGAGAACACACAUACUGAGAACACACACACACACACACACACACACAUGUGAGUCACCCAAAGGUCCCUAUCUCUUGCGGUCGCACUAGUGUGGAAUUCUCGGGUGUCAAGG
# B7: ENSMUSG00000058297.21|Spock2 (ssRNA)
# RNA: GGGAGUUCUACAGUCCGACGAUCGCUUCGAUAUCCGCAUGCUACAGGCCAGGGUGCCGACGGCCAGAAAGACAGGCCAGAAGAGACCUGGACAACAGCAGGCAACUUAGCAAAUGGAUCCGGAAGUCAGUGCGGAGGACCCUGGCUCCAGUGGGGGAGGACUGGGGAGUGUGGCUUGUGUGUAUGUGUGAUAUGAGAUGUGUGUGUAUGAUGUGAGAUGUGAGUGUGUGAUGUGAGAUGUGUGUAUGUGAGAUGUGUGUGUGUGUGUGUGUGUGUGUGAUGUGAGUCACCCAAAGGUCCCUAUCUCUUGCGGUCGCACUAGUGUGGAAUUCUCGGGUGUCAAGG
# B8: ENSMUSG00000058297.5|Spock2|221:225;229:242;251:259 (ssRNA)
# RNA: GGGAGUUCUACAGUCCGACGAUCGCUUCGAUAUCCGCAUGCUAAGAAGAGGCAGGGGAGGAGGCCGAGGAGGAGGAGGGUGAGGCGGGUGAGGCAGAUGAUGGAGGCUACAUCUGGUAGAUAGCCCUCGACGGCCUCGGCAGGCCAGGGUGCCGACGGCCAGAAAGACAGGCCAGAAGAGACCUGGACAACAGCAGGCAACUUAGCAAAUGGAUCCGGAAGUCAGUGCGGAGGACCCUGGCUCCAGUGGGGGAGGACUGGGGACACACGCUACACACAUACACACAUAUGAGAACACACACAACUCUUGCGGUCGCACUAGUGUGGAAUUCUCGGGUGUCAAGG
# B9: ENSMUSG00000058297.22|Spock2 (ssRNA)
# RNA: GGGAGUUCUACAGUCCGACGAUCGCUUCGAUAUCCGCAUGCUAAGGGUGCCGACGGCCAGAAAGACAGGCCAGAAGAGACCUGGACAACAGCAGGCAACUUAGCAAAUGGAUCCGGAAGUCAGUGCGGAGGACCCUGGCUCCAGUGGGGGAGGACUGGGGAGUGUGGCUUGUGUGUAUGUGUGAUAUGAGAUGUGUGUGUAUGAUGUGAGAUGUGAGUGUGUGAUGUGAGAUGUGUGUAUGUGAGAUGUGUGUGUGUGUGUGUGUGUGUGUGAUGUGAGUCACCCAAAGGUCCCUAUGUUAUUCUCUUGCGGUCGCACUAGUGUGGAAUUCUCGGGUGUCAAGG
# Target: TDP-43 (Homo sapiens, UniProt Q13148 1-414)
# Sequence (Q13148 whole entry): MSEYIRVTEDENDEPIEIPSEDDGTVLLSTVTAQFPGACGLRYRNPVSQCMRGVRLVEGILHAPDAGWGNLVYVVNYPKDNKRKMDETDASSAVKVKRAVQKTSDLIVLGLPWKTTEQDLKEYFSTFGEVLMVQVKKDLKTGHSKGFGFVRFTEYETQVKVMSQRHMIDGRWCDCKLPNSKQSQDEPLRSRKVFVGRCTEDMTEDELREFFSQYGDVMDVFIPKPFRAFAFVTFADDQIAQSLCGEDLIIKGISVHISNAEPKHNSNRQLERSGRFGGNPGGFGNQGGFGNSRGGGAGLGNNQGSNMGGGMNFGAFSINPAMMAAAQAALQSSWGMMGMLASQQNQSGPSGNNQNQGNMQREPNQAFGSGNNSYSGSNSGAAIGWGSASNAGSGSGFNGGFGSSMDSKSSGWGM
# Assay: RNA Bind-n-Seq with designed 260-mer pool; 25 mM Tris-HCl, 150 mM KCl, 3 mM MgCl2, BSA (printed 500 mg/mL), 20 units/mL SUPERase IN; pH not stated; 500 nM RNA pool, 1 h, 4 C; TDP-43 5, 50, 500 nM; high values mean tight binding
# Conditions: protein: recombinant; tags: SBP (GST cleaved off with PreScission; pGEX-GST-SBP)
# Summary of the method: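 For each oligo, R gives binding as its mapped-read-normalized abundance after pulldown divided by its abundance in input. Bead-captured SBP-tagged TDP-43 (5, 50 or 500 nM) was incubated with 500 nM of an in vitro-transcribed 260-nt 3′ UTR oligo pool for 1 h at 4 °C in 25 mM Tris-HCl, 150 mM KCl, 3 mM MgCl2, BSA and SUPERase IN on streptavidin beads. Washed, biotin-eluted RNA was reverse transcribed, PCR-amplified and sequenced.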
row,Binder,binding signal
1,B1,3.73 R (bound/input frequency ratio)
2,B2,3.16 R (bound/input frequency ratio)
3,B3,6.67 R (bound/input frequency ratio)
4,B4,8.16 R (bound/input frequency ratio)
5,B5,7.4 R (bound/input frequency ratio)
6,B6,2.78 R (bound/input frequency ratio)
7,B7,6.78 R (bound/input frequency ratio)
8,B8,2.97 R (bound/input frequency ratio)
9,B9,5.79 R (bound/input frequency ratio)
